# Reference: ChEMBL document CHEMBL4513146, “CO-ADD screening of Karazin Kharkiv National University (Ukraine) compounds”
# Measured potencies and affinities stand elsewhere.
# Tested on: Escherichia coli
# Details: Concentration 32 ug.mL-1;; ASSAY_TEST Inhibition of Bacterial Growth; detection method Absorption (OD600); MEDIA CAMHB; plate type 384well; NBS; CORNING #3640; time 18 hr
row,Compound,Inhibition [%]
1,O=C(CSc1nnc2c(=O)n(-c3ccccc3)ccn12)Nc1ccc(Br)cc1,-4.01
2,CC(C)Cn1c(=O)c2sccc2n2c(=O)n(CC(=O)N(C)c3ccccc3)nc12,-0.39
3,O=c1c2sccc2n2c(SCc3cccc(C(F)(F)F)c3)nnc2n1Cc1cccs1,-11.21
4,CC(C)c1nnc2c(=O)n(CC(=O)Nc3ccc(C#N)cc3)c3ccccc3n12,-7.65
5,Cc1ccc(NC(=O)CSc2nc3ccccc3n3c(C(C)C)nnc23)cc1Cl,-6.42
6,CSc1ccc(CNC(=O)Cn2nc3c(Oc4cccc(C)c4C)nccn3c2=O)cc1,2.94
7,COC(=O)c1ccc(NC(=O)Cn2nc3c4sc(N5CCCC5)nc4ncn3c2=O)cc1,-9.22
8,Cc1ccc(-c2ccc3nn(Cc4nc(-c5ccc(OC(F)(F)F)cc5)no4)c(=O)n3n2)cc1,-3.94
9,Cn1c(=O)c2ccc(C(=O)NC3CCCCC3)cc2n2c(=O)n(Cc3cccc(C(F)(F)F)c3)nc12,-0.17
10,Cc1cc(C)cc(NC(=O)Cn2nc3n(C)c(=O)c4c(c(-c5ccccc5)cn4C)n3c2=O)c1,1.88
